Reference: PubChem BioAssay (Tox21)
Inconclusive results are not listed. Activity calls are given as the source filed them. Unless noted, calls follow the shape of the full dose curve.

Tests used:
[1] = Nuclear factor erythroid 2-related factor 2/antioxidant responsive element (Nrf2/ARE) small molecule agonists: qHTS cell viability counter screen in human keratinocytes (AID 1919968; active = well fitted curve in the direction sought with a large enough effect in the repeat runs; an effect the other way counts as inactive or inconclusive; also: nearly all actives have a fitted effect of over 55% in size; also: potency is read from the fitted curve at half-maximal effect)
Outline: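 CellTiter-Fluor fluorescence, read 1 h after reagent, gave viability in the same wells as the ARE-luciferase assay. KeratinoSens cells (1,500/well) had 23 h compound exposure at 37 C/5% CO2 following 5 h plating.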

[2] = Nuclear factor erythroid 2-related factor 2/antioxidant responsive element (Nrf2/ARE) small molecule agonists: luciferase reporter gene qHTS assay in human keratinocytes (AID 1919969); also: nearly all actives have a fitted effect of over 35% in size; also: potency is read from the fitted curve at half-maximal effect
[3] = target: Gonadotropin-releasing hormone receptor (Homo sapiens) (UniProt P30968); assay: Human gonadotropin-releasing hormone receptor (GnRHR) small molecule agonists, calcium flux assay in GnRHR-HEK293 cells (AID 1920063); also: nearly all actives have a fitted effect of over 35% in size
Sequence of Gonadotropin-releasing hormone receptor (Homo sapiens) (P30968 whole entry, looked up): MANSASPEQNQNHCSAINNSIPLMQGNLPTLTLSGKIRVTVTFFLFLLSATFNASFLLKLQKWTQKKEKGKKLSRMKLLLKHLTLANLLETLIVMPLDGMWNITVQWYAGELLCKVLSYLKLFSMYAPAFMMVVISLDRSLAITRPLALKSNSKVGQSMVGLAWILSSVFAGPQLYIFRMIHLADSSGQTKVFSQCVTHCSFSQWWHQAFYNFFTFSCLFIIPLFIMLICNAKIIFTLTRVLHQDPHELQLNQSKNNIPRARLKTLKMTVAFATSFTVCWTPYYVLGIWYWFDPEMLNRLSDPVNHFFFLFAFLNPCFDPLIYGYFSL
Outline: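 Agonist mode: compounds at 15 concentrations, in triplicate, went onto calcium dye-loaded GnRHR-HEK293 cells. Intracellular calcium was then followed as 480/540 nm fluorescence at 1 s intervals over 3 min.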

[4] = target: KiSS-1 receptor (Homo sapiens) (UniProt Q969F8); assay: Human kisspeptin (KISS1R) small molecule agonists, calcium flux assay in KISS1R-HEK293 cells (AID 1920064; active = well fitted curve in the direction sought with a large enough effect in the repeat runs; an effect the other way counts as inactive or inconclusive)
Sequence of KiSS-1 receptor (Homo sapiens) (Q969F8 whole entry, looked up): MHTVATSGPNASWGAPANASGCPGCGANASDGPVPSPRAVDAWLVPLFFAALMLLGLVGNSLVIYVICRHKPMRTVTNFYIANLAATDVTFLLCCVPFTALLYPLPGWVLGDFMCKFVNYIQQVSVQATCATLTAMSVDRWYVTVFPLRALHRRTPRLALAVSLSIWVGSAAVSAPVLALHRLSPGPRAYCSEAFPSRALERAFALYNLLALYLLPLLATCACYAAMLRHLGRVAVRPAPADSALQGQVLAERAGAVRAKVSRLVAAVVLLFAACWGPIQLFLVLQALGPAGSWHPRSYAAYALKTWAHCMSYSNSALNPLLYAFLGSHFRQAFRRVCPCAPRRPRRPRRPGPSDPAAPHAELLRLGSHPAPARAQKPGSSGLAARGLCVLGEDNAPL
Outline: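 Agonist mode: intracellular calcium rise tracked at 1 s intervals over 3 min (480/540 nm) immediately after compound addition to dye-loaded KISS1R-HEK293 stable cells. Each compound tested at 15 concentrations in triplicate.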

[5] = G protein-coupled receptor (GPCR) small molecule agonists, calcium flux assay: HEK293 wild type cell line counter screen (AID 1920065)
Outline: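 Calcium flux counter screen: compound added in agonist mode at 15 concentrations in triplicate to dye-loaded parental HEK293 cells. Fluorescence (480/540) read kinetically for 3 min; ATP served as positive control.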

[6] = p53 small molecule agonists, cell-based qHTS assay with human liver microsomes (AID 1963577);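 also: p53 response element beta-lactamase reporter cells with liver microsomes plus NADPH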
Outline: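 With metabolic activation: human liver microsomes (0.5 mg/mL final) plus NADPH (0.5 mg/mL final) added alongside compounds to p53RE-bla cells; 16 h 37 C exposure; beta-lactamase read by LiveBLAzer fluorescence.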

[7] = p53 small molecule agonists, cell-based qHTS assay with rat liver microsomes (AID 1963578)
Outline: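 Metabolic activation by rat liver microsomes and NADPH, each 0.5 mg/mL final, added right after compounds to p53RE-bla reporter cells (4,000/well, plated 5 h earlier). 16 h at 37 C, then LiveBLAzer substrate for 2 h at room temperature in the dark; fluorescence read-out.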

[8] = p53 small molecule agonists, cell-based qHTS assay: qHTS cell viability counter screen (AID 1963581); also: nearly all actives have a fitted effect of over 45% in size
Outline: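 Counter screen read by CellTiter-Glo luminescence (ATP content, 30 min at room temperature), run in the same wells as the beta-lactamase reporter read. HCT-116 p53RE-bla cells saw compounds for 16 h at 37 C.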

[9] = p53 small molecule agonists, cell-based qHTS assay (AID 1963582; active = well fitted activation curve with a large enough effect in the signal ratio in the repeat runs, not every such curve was filed as active; the % refers to the signal ratio)
Outline: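 Read-out is beta-lactamase FRET fluorescence after 2 h at room temperature with LiveBLAzer B/G substrate. p53 response element-bla cells were treated 16 h at 37 C with compounds in DMSO, added 5 h after seeding.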

[10] = target: 5-hydroxytryptamine receptor 2A (Homo sapiens) (UniProt P28223); assay: 5-hydroxytryptamine receptor 2A (HTR2A) small molecule antagonists, cell-based qHTS assay (AID 1963586); also: nearly all actives have a fitted effect of over 45% in size; also: potency is read from the fitted curve at half-maximal effect
Sequence of 5-hydroxytryptamine receptor 2A (Homo sapiens) (P28223 whole entry, looked up): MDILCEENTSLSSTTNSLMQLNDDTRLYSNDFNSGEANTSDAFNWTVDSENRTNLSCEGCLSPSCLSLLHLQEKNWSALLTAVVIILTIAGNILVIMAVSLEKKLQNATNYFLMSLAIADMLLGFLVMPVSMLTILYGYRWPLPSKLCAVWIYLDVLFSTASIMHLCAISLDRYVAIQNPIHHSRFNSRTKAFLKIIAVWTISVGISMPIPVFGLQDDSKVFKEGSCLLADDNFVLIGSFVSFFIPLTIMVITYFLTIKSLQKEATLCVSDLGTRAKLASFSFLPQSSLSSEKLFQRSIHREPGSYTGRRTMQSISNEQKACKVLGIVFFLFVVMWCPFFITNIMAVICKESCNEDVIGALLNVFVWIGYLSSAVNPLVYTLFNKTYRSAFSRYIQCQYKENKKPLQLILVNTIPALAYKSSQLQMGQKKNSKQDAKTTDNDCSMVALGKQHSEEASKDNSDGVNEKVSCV
Outline: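 CHO cells stably expressing human HTR2A were plated for 18 h at 37 C, then loaded with calcium dye for 1 h. Compounds were preincubated 5 min at room temperature before DOI (4 nM solution) was added. Kinetic fluorescence was read for 3 min.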

[11] = target: 5-hydroxytryptamine receptor 2A (Homo sapiens) (UniProt P28223); assay: 5-hydroxytryptamine receptor 2A (HTR2A) small molecule agonists, cell-based qHTS assay (AID 1963587); also: nearly all actives have a fitted effect of over 30% in size
Outline: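 CHO cells stably expressing human HTR2A, plated 18 h, loaded with calcium dye 1 h at 37 C. Agonist mode: compounds added and intracellular calcium fluorescence recorded kinetically for 2 min at 1 sec intervals.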

[12] = target: Muscarinic acetylcholine receptor M1 (Homo sapiens) (UniProt P11229); assay: Cholinergic receptor muscarinic 1 (CHRM1) small molecule antagonists, cell-based qHTS assay (AID 1963588); also: nearly all actives have a fitted effect of over 40% in size; also: potency is read from the fitted curve at half-maximal effect
Sequence of Muscarinic acetylcholine receptor M1 (Homo sapiens) (P11229 whole entry, looked up): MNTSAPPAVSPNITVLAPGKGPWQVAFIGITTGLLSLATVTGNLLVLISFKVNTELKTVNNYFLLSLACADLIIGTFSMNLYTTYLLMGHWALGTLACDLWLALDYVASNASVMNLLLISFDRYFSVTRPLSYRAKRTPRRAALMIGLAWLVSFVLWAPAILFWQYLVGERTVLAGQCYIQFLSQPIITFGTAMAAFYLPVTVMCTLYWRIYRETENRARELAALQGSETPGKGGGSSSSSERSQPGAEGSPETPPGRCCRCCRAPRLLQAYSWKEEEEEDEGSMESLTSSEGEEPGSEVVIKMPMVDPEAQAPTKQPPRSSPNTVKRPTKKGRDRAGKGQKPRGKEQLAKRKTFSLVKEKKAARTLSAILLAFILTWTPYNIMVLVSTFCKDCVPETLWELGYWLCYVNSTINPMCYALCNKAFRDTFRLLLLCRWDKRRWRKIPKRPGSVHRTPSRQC
Outline: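 Compounds were tested at 15 concentrations in three independent runs. Dye-loaded CHRM1-CHO cells were exposed 5 min at room temperature before stimulation by acetylcholine added at 50nM. Intracellular calcium was read kinetically on FDSS for 3 min.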

[13] = target: Muscarinic acetylcholine receptor M1 (Homo sapiens) (UniProt P11229); assay: Cholinergic receptor muscarinic 1 (CHRM1) small molecule agonists, cell-based qHTS assay (AID 1963589); also: nearly all actives have a fitted effect of over 35% in size
Outline: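 Agonist-mode calcium-flux screen: compounds at 15 concentrations, three independent runs, were pin-transferred onto dye-loaded human CHRM1-CHO cells. Fluorescence was then recorded kinetically every second over minutes.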

[14] = cAMP Responsive Elements (CRE) small molecule agonists, cell-based qHTS assay (AID 1963590)
Outline: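 Agonist mode: compound added to CRE-bla HEK 293T cells (2,000/well, 18 h after plating) for 3 h at 37 C/5% CO2. Reporter activity detected via FRET beta-lactamase substrate, 2 h room-temperature loading.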

[15] = cAMP Responsive Elements (CRE) small molecule antagonists, cell-based qHTS assay (AID 1963591; active = well fitted inhibition curve with a large enough effect in the signal ratio in the repeat runs, not every such curve was filed as active; the % refers to the signal ratio)
Outline: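 Antagonist mode: compounds are added alongside the adenylyl cyclase activator NKH477 (0.25 uM final) to CRE-bla HEK293T cells for 3 h. LiveBLAzer FRET substrate, 2 h at room temperature, reports bla expression.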

[16] = target: D(2) dopamine receptor (Homo sapiens) (UniProt P14416); assay: Dopamine D2 receptor (DRD2) small molecule agonists, cell-based qHTS assay (AID 1963594); also: nearly all actives have a fitted effect of over 35% in size
Sequence of D(2) dopamine receptor (Homo sapiens) (P14416 whole entry, looked up): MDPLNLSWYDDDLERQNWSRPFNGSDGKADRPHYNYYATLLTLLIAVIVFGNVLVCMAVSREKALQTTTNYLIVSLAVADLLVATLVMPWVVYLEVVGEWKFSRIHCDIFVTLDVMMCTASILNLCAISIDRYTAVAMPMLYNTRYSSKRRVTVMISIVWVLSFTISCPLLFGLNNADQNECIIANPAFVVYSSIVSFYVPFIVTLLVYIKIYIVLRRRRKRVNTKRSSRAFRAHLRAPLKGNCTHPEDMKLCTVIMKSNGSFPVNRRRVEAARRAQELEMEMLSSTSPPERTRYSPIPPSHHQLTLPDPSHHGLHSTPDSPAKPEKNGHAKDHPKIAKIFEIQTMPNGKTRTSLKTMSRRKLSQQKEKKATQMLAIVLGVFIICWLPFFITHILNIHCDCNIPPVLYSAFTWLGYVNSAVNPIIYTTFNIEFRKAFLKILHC
Outline: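 HEK293 cells stably expressing human DRD2, pre-treated with PDE inhibitor Ro20-1724 (0.1 mM final) and compound 10 min at room temperature, then stimulated with NKH477 (200nM […]) for 30 min. cAMP read by HTRF (665/620 nm).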

[17] = target: D(2) dopamine receptor (Homo sapiens) (UniProt P14416); assay: Dopamine D2 receptor (DRD2) small molecule antagonists, cell-based qHTS assay (AID 1963595; active = well fitted inhibition curve with a large enough effect in the signal ratio in the repeat runs, with a control signal flat; the % refers to the signal ratio; also: potency is read from the fitted curve at half-maximal effect)
Outline: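 HEK293 cells stably expressing DRD2, preincubated with 0.1 mM Ro20-1724 and compounds 10 min, were stimulated with 200 nM NKH477 plus 12 nM quinpirole for 30 min at room temperature; cAMP measured by HTRF (665/620 nm).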

[18] = target: Beta-2 adrenergic receptor (Homo sapiens) (UniProt P07550); assay: Adrenergic beta2 receptor (ADRB2) small molecule antagonists, cell-based qHTS assay (AID 1963592); also: nearly all actives have a fitted effect of over 50% in size; also: potency is read from the fitted curve at half-maximal effect; as to activity change, negative = inhibition: series mostly up to about 92 µM
Sequence of Beta-2 adrenergic receptor (Homo sapiens) (P07550 whole entry, looked up): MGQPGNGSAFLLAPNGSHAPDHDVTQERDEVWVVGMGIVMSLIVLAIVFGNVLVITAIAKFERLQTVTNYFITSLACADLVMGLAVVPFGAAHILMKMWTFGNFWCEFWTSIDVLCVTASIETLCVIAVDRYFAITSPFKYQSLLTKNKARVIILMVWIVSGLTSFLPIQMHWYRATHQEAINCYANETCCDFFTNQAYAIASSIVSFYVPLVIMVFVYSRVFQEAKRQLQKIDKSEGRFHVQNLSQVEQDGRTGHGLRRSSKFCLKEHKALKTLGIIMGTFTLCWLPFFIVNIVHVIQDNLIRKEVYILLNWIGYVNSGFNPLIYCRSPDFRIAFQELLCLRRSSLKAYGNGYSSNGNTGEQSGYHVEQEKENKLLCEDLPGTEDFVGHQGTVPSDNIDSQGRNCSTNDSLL
Outline: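 Assay format: CHO-ADRB2 cells, 18-20hr seeding at 37C/5% CO2, then compound plus 1nM isoproterenol agonist mix for 0.5hr RT. Homogeneous time-resolved fluorescence cAMP detection after 1hr, expressed as 665/615 nm ratio.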

[19] = target: Beta-2 adrenergic receptor (Homo sapiens) (UniProt P07550); assay: Adrenergic beta2 receptor (ADRB2) small molecule agonists, cell-based qHTS assay (AID 1963593);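 also: CHO cells stably overexpressing human ADRB2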
Outline: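 CHO cells stably over-expressing ADRB2 were plated overnight at 37C, then dosed with compounds plus a stimulation mix containing 100uM IBMX and 25uM Ro-20-1724 for 0.5hr at room temperature. cAMP was measured by HTRF competition, 1hr.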

[20] = p53 small molecule agonists, cell-based qHTS assay with human liver microsomes: qHTS cell viability counter screen (AID 1963579); also: nearly all actives have a fitted effect of over 45% in size
Outline: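 Metabolic activation used human liver microsomes and NADPH, both 0.5 mg/mL final, over 16 hours at 37 C on p53RE-bla cells (4,000/well). Cytotoxicity measured by CellTiter-Glo luminescence, 30 min at room temperature.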
% is scaled to controls: 0 for no effect and ±100 for the full control effect.

CC(C)C(=O)Nc1cccc(C(F)(F)F)c1
inactive: Potency [1] | Potency [2] | Potency [3] | outcome [4] | outcome [5] | Potency [6] | Potency [7] | Potency [8] | Potency [9] | Potency [10] | Potency [11] | Potency [12] | Potency [13] | Potency [14] | Potency [15] | Potency [16] | Potency [17]

Cc1ccc2cccnc2c1
inactive: Potency [1] | Potency [2] | Potency [3] | outcome [4] | outcome [5] | Potency [6] | Potency [7] | Potency [8] | Potency [9] | Potency [10] | Potency [11] | Potency [12] | Potency [13] | Potency [14] | Potency [18] | Potency [19] | Potency [16] | Potency [17]

CO[Si](CCCS)(OC)OC
inactive: Potency [1] | Potency [2] | Potency [3] | outcome [4] | outcome [5] | Potency [6] | Potency [7] | Potency [8] | Potency [9] | Potency [10] | Potency [11] | Potency [12] | Potency [13] | Potency [14] | Potency [15] | Potency [18]

S=C(SSSSSSC(=S)N1CCCCC1)N1CCCCC1
inactive: activity, positive = activation [2] -39.1% [at 19 µM] | activity change [3] 9.84% [at 11.8 µM, stronger effect = higher value] | activation [4] 1.75% [at 15.8 µM] | activation [5] 0.115% [at 11.8 µM] | activation [6] -17.2% [at 13.5 µM] | activation [7] -7.65% [at 13.6 µM] | activity change, negative = cytotoxicity [8] 9.63% [at 13.5 µM] | activation [9] -6.37% [at 13.5 µM] | activity, negative = inhibition [10] -4.42% [at 12.7 µM] | activation [11] 13.8% [at 15.9 µM] | activity, negative = inhibition [12] -12.9% [at 12.6 µM] | activation [13] 2.41% [at 15.8 µM] | activation [14] -0.287% [at 19 µM] | activity change, negative = inhibition [15] -25.4% [at 18.9 µM] | activity change, negative = inhibition [18] 8.1% [at 19 µM] | activation [16] -0.326% [at 19 µM] | activity change, negative = inhibition [17] 1.15% [at 18.9 µM]
active: Potency [1] 0.134 µM

CC/C(=C\C(=N/O)C(N)=O)C(C)[N+](=O)[O-] (stereo not given)
inactive: Potency [1] | Potency [2] | Potency [3] | outcome [4] | outcome [5] | Potency [6] | Potency [7] | Potency [8] | Potency [9] | Potency [10] | Potency [11] | Potency [12] | Potency [13] | Potency [14] | Potency [15] | Potency [18] | Potency [16] | Potency [17]

COc1ccccc1Oc1c(NS(=O)(=O)c2ccc(C(C)(C)C)cc2)nc(-c2ncccn2)nc1OCCO
inactive: Potency [1] | Potency [3] | outcome [4] | outcome [5] | Potency [6] | Potency [7] | Potency [8] | Potency [9] | Potency [10] | Potency [11] | Potency [12] | Potency [13] | Potency [15] | Potency [18] | Potency [19] | Potency [16] | Potency [17]
active: Potency [2] 33.5 µM

C=C(C)C(=O)OCC(O)CO (stereo not given)
inactive: Potency [1] | Potency [2] | Potency [3] | outcome [4] | outcome [5] | Potency [6] | Potency [7] | Potency [8] | Potency [9] | Potency [10] | Potency [11] | Potency [12] | Potency [13] | Potency [14] | Potency [18] | Potency [19] | Potency [16] | Potency [17]

COc1cc(O)cc(O)c1
inactive: Potency [1] | Potency [2] | Potency [3] | outcome [4] | outcome [5] | Potency [6] | Potency [7] | Potency [8] | Potency [9] | Potency [10] | Potency [11] | Potency [12] | Potency [13] | Potency [14] | Potency [15] | Potency [18] | Potency [19] | Potency [16] | Potency [17]

CCCCCCCCN(C)CCCCCCCC
inactive: Potency [1] | Potency [2] | Potency [3] | outcome [4] | outcome [5] | Potency [6] | Potency [7] | Potency [8] | Potency [9] | Potency [10] | Potency [11] | Potency [12] | Potency [13] | Potency [14] | Potency [15] | Potency [18] | Potency [17]

CCCCCCCCCCCCCOP(=O)(O)O
inactive: Potency [1] | Potency [2] | Potency [3] | outcome [4] | outcome [5] | Potency [6] | Potency [7] | Potency [20] | Potency [10] | Potency [11] | Potency [12] | Potency [13] | Potency [14] | Potency [15] | Potency [18] | Potency [19] | Potency [16] | Potency [17]

CN1CCCN=C1COC(=O)C(O)(c1ccccc1)C1CCCCC1 (stereo not given)
active: Potency [12] 0.0116 µM
inactive: Potency [1] | Potency [2] | Potency [3] | outcome [4] | outcome [5] | Potency [6] | Potency [7] | Potency [8] | Potency [9] | Potency [10] | Potency [11] | Potency [13] | Potency [15] | Potency [18] | Potency [19] | Potency [16] | Potency [17]

CC(C)(C)C1CCC(=O)CC1
inactive: Potency [1] | Potency [3] | outcome [4] | outcome [5] | Potency [6] | Potency [7] | Potency [8] | Potency [9] | Potency [10] | Potency [11] | Potency [12] | Potency [13] | Potency [14] | Potency [15] | Potency [18] | Potency [16] | Potency [17]
active: Potency [2] 68.6 µM

O=C1NCN(c2ccccc2)C12CCN(CCCC(c1ccc(F)cc1)c1ccc(F)cc1)CC2
inactive: Potency [2] | Potency [3] | outcome [4] | outcome [5] | Potency [6] | Potency [7] | Potency [20] | Potency [11] | Potency [13] | Potency [16]
active: Potency [1] 29.8 µM | Potency [10] 0.0516 µM | Potency [18] 23.7 µM | Potency [17] 0.0335 µM

CC1=CCC2C(C1)C2(C)C (stereo not given)
active: Potency [18] 27.3 µM
inactive: Potency [1] | Potency [2] | Potency [3] | outcome [4] | outcome [5] | Potency [6] | Potency [7] | Potency [8] | Potency [9] | Potency [10] | Potency [11] | Potency [12] | Potency [13] | Potency [14] | Potency [15] | Potency [17]

O=C(O)CCCC[P+](c1ccccc1)(c1ccccc1)c1ccccc1
inactive: Potency [1] | Potency [2] | Potency [3] | outcome [4] | outcome [5] | Potency [6] | Potency [7] | Potency [8] | Potency [9] | Potency [10] | Potency [11] | Potency [12] | Potency [13] | Potency [14] | Potency [15] | Potency [18]
